Source: PubChem BioAssay (EPA / NIEHS)
Several values for one entry are separate records, joined by “and”; a condition that tells them apart may be missing. Equal values may be shown once. Inconclusive results are not listed. Some structures have more than one record in an assay (separate samples or runs), and their calls can disagree. Activity calls are given as the source filed them. Rule for the calls, unless noted: active = hit-call score of the fitted dose curve at least 0.9, where 1 is the maximum; inconclusive = response in the unintended direction; inactive = score below 0.9.

Columns and labels:
[1] = biological target: Cellular tumor antigen p53 (Homo sapiens) (UniProt P04637); assay: TOX21_p53_BLA_p2_ratio: Tox21 HCT-116 p53 Agonism Beta-lactamase Assay, Ratio, Phase 2 (AID 2283592)
Cellular tumor antigen p53 (Homo sapiens), sequence (P04637 whole entry, looked up): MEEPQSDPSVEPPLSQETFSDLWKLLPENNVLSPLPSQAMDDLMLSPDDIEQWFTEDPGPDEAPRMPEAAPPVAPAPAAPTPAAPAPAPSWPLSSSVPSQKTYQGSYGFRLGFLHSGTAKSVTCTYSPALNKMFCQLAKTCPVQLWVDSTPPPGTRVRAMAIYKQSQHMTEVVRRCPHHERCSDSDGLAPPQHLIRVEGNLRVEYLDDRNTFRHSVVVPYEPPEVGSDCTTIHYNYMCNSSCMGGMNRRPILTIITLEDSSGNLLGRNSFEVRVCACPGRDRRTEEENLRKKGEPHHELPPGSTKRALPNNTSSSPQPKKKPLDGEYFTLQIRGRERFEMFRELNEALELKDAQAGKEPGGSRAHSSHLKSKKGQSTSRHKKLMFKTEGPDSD
Outline: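 HCT116 cells carrying a p53-responsive beta-lactamase reporter were plated, incubated 5 h at 37C, then dosed with compounds in DMSO (217-fold dilution) for 16 h. CCF4-AM substrate was added for 2 h at room temperature; the 460/530 nm emission ratio gave gain-of-signal activity relative to DMSO.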

[2] = TOX21_p53_BLA_p3_viability: Viability Assessment in the Tox21 HCT-116 p53 Agonism Beta-lactamase Assay, Phase 3 (AID 2283593);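 note: cells exposed to compound for 16 h before reading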
Outline: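 Cellular ATP was quantified by CellTiter-Glo luminescence, read after 30 min at room temperature. Beforehand, HCT116 cells (4000/well) received compound 5 h post-seeding, 217-fold diluted from DMSO, then incubated 16 h at 37C.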

[3] = biological target: Cellular tumor antigen p53 (Homo sapiens) (UniProt P04637); assay: TOX21_p53_BLA_p3_ratio: Tox21 HCT-116 p53 Agonism Beta-lactamase Assay, Ratio, Phase 3 (AID 2283596)
Outline: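 HCT116 p53-bla cells (4000/well) given compound in DMSO (217-fold dilution) after 5 h, incubated 16 h at 37C. CCF4-AM substrate 2 h at room temperature; 460/530 nm emission ratio, gain fitted against DMSO.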

[4] = TOX21_p53_BLA_p4_viability: Viability Assessment in the Tox21 HCT-116 p53 Agonism Beta-lactamase Assay, Phase 4 (AID 2283597);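 note: hits lower the luminescence signal meaning cytotoxicity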
Outline: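 HCT116 p53-bla cells (4000/well) rested 5 h at 37C, then received compounds in DMSO (217-fold dilution) for 16 h at 37C, 5% CO2. CellTiter-Glo was added after the CCF4-AM read, and luminescence was read after 30 min at room temperature.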

[5] = biological target: Cellular tumor antigen p53 (Homo sapiens) (UniProt P04637); assay: TOX21_p53_BLA_p5_ratio: Tox21 HCT-116 p53 Agonism Beta-lactamase Assay, Ratio, Phase 5 (AID 2283599)
Outline: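 Beta-lactamase reporter ratio (blue 460 nm over green 530 nm, 405 nm excitation) after 2 h CCF4-AM loading, in HCT-116 cells exposed 16 h at 37 C to compounds pinned at 217-fold dilution. Increases relative to DMSO baseline scored.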

[6] = TOX21_p53_BLA_p5_viability: Viability Assessment in the Tox21 HCT-116 p53 Agonism Beta-lactamase Assay, Phase 5 (AID 2283600)
Outline: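 Cells were plated at 4000/well, rested 5 h at 37C, then given compounds in DMSO (217-fold dilution) for 16 h at 37C, 5% CO2. Following the CCF4-AM beta-lactamase read, CellTiter-Glo was added and luminescence was read after 30 min at room temperature.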

[7] = biological target: Cellular tumor antigen p53 (Homo sapiens) (UniProt P04637); assay: TOX21_p53_BLA_p4_ratio: Tox21 HCT-116 p53 Agonism Beta-lactamase Assay, Ratio, Phase 4 (AID 2283601)
Outline: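 Signal is the blue/green (460nm/530nm) ratio of cleaved versus uncleaved CCF4-AM substrate, read after 2 h substrate loading. Cells were HCT116 carrying the p53-responsive beta-lactamase reporter, dosed 16 h at 37C, 5% CO2; CellTiter-Glo measured in parallel.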

[8] = STM_H9_OrnCyssISnorm_ratio: Stemina devTOX quickPredict H9 human embryonic stem cell (hESC)-based Assay for Ornithine (ORN):Cystine (CYSS) Ratio (AID 2283714)
Outline: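 Steps: H9 hESCs in pluripotent state dosed 72h, medium plus compound renewed every 24h; conditioned medium from the final 24h deproteinized in 40% acetonitrile; ORN and CYSS quantified by UPLC-HRMS with C13 spike-ins; ratio relative to vehicle.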

[9] = system: Thyroperoxidase (TPO), gene 54314; assay: CCTE_Simmons_AUR_rTPO: CCTE's Amplex UltraRed Assay for Thyroperoxidase (TPO) Inhibition, Simmons Lab (AID 2283662);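 note: potency for loss of signal meaning inhibition of peroxidase activity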
Outline: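 Endpoint is decreased Amplex UltraRed fluorescence after a 30-min, 37C reaction of rat thyroid microsomes with 300 uM H2O2. Eight test concentrations (5 nM–87.5 uM final) in 0.5% DMSO, three biological replicates each.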

[10] = CCTE_Simmons_CellTiterGLO_HEK293T: Viability Assessment in CCTE's Assays for Thyroperoxidase (TPO) Inhibition, Simmons Lab (AID 2283665)
Outline: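 HEK293T cells in DMEM with 1% FBS were dosed with 8 concentrations (5 nM–87.5 uM final, 0.5% DMSO) for 24 hr at 37C; ATP content was read by CellTiter-Glo luminescence, loss-of-signal versus DMSO, three biological replicates.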

[11] = CEETOX_H295R_MTT_cell_viability: Viability Assessment in the CeeTox HT-H295R MTT Assay (AID 2283718; active = hit-call score of the fitted dose curve at least 0.9, where 1 is the maximum; inactive = score below 0.9;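 note: curve fitted both ways so AC50 may mark viability loss or gain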)
Outline: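 MTT reduction (0.5 mg/ml, 4 h at 37 C; absorbance at 570 and 650 nm) gave viability as background-corrected percent change versus controls. H295R cells had 48 h forskolin (10 uM) prestimulation, then 48 h chemical exposure at 0.1% DMSO.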

[12] = biological target: Luciferin 4-monooxygenase (Photinus pyralis) (UniProt P08659); assay: CCTE_Simmons_QuantiLum_inhib_2: CCTE's Firefly Luciferase Inhibition Assay, Simmons Lab (AID 2283767)
Luciferin 4-monooxygenase (Photinus pyralis), sequence (P08659 whole entry, looked up): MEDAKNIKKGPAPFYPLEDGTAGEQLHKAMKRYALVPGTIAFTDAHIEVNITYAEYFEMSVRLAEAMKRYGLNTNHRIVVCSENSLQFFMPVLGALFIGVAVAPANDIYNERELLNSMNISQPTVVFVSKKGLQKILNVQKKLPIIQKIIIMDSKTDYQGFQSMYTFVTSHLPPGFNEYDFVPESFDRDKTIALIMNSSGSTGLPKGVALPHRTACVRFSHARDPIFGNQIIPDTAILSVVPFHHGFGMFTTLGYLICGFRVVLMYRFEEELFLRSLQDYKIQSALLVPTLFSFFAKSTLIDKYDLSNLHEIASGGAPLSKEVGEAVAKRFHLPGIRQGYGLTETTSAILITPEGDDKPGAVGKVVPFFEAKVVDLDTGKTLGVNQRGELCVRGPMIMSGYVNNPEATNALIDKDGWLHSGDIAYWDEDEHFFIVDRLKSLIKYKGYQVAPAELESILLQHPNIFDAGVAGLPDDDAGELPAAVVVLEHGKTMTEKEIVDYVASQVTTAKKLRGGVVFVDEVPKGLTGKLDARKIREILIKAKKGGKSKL
Outline: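 Recombinant firefly luciferase (5 ng/well, 200 mM potassium phosphate with 1 mg/ml BSA) was exposed to 8 concentrations from 5 nM to 87.5 uM (final, 0.5% DMSO) for 30 min at 37C in the dark. Loss of luminescence versus DMSO was read after injecting D-luciferin/ATP-analogue reagent.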

[13] = ACEA_AR_agonist_AUC_viability: ACEA Biosciences xCELLigence Real-Time Cell Analysis on Androgen Receptor Agonism for Viability (AID 2283775);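 note: viability read 80 hours after compound addition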
Outline: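 Read-out is area under the impedance curve at 80 h post-dose in 22Rv1 cells, with DMSO as baseline and signal loss taken as reduced viability. Compounds ran in duplicate from 100 uM final.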

[14] = ACEA_AR_antagonist_AUC_viability: ACEA Biosciences xCELLigence Real-Time Cell Analysis on Androgen Receptor Antagonism for Viability (AID 2283776);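 note: 22Rv1 human prostate cancer cells growing on impedance electrode plates; area under impedance growth curve at 80 h after dosing as viability; hits lower the growth signal relative to DMSO meaning cytotoxicity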
Outline: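 Viability endpoint from label-free cell-index monitoring: 22Rv1 cultures treated with an eight-point 1:4 dilution series starting at 100 uM final, AUC at 80 h fitted against DMSO.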

Measured: AC50

Cc1cc(=O)n(-c2ccccc2)n1C
inactive: [1] | [2] | [3] | [4] | [5] | [6] | [7]

Nc1ccc(N)c(Cl)c1
active: [1] 68.3 µM | [3] 76.2 µM | [5] 75.2 µM | [7] 72.1 µM | [8] 13.5 µM
inactive: [1] | [2] | [4] | [5] | [6] | [7]

CCCCCCCCCCCSCC(=O)O
inactive: [2] | [3]
active: [1] 83.3 µM | [4] 84 µM | [5] 83.5 µM | [6] 74 µM | [7] 86.7 µM

CC(C)c1ccc2c(c1)CC[C@H]1[C@](C)(CN)CCC[C@]21C
active: [1] 47.1 µM | [2] 32.3 µM | [3] 72.5 µM | [4] 49.6 µM | [5] 78.5 µM | [6] 63.5 µM | [7] 85.8 µM

COc1cc(NC(=O)CC(C)=O)c(OC)cc1Cl
inactive: [1] | [2] | [3] | [4] | [5] | [7]
active: [4] 31 µM

CC(=O)NS(=O)(=O)c1ccc(N)cc1
inactive: [1] | [2] | [3] | [4] | [5] | [6] | [7]

CC1(C)O[C@@H]2C[C@H]3[C@@H]4C[C@H](F)C5=CC(=O)CC[C@]5(C)[C@H]4[C@@H](O)C[C@]3(C)[C@]2(C(=O)CO)O1
inactive: [1] | [2] | [3] | [4] | [5] | [6] | [7]

O=C(Oc1ccccc1)c1ccc2ccccc2c1O
inactive: [1] | [2] | [3] | [4] | [5] | [6] | [7]

Cc1oncc1C(=O)Nc1ccc(C(F)(F)F)cc1
inactive: [1] | [2] | [3] | [4] | [5] | [6]

COCC(C)N (stereo not given)
inactive: [1] | [2] | [3] | [4] | [5] | [6] | [7]

[Cl][In]([Cl])[Cl]
inactive: [1] | [2] | [3] | [4] | [5] | [6] | [7]

COC(=O)/C=C/C(C)=C\C=C\C(C)=C\C=C\C=C(C)\C=C\C=C(C)\C=C\C(=O)O
inactive: [1] | [2] | [3] | [4] | [5]

COC(=O)C1=C(C)NC(C)=C(C(=O)OCC(C)C)C1c1ccccc1[N+](=O)[O-] (stereo not given)
inactive: [2] | [3] | [4] | [5] | [6]
active: [1] 18.4 µM | [3] 23 µM | [5] 20.6 µM | [7] 33.2 µM and 18.9 µM

N=c1ccn2c(n1)O[C@H]1[C@H](O)[C@@H](CO)O[C@H]12
inactive: [2] | [4] | [6]
active: [1] 1 µM and 2.41 µM | [3] 2.17 µM and 3.17 µM | [5] 2.67 µM and 729 nM | [7] 1.27 µM and 1.19 µM

CC(C)C1=CC2=CC[C@@H]3[C@](C)(CCC[C@@]3(C)C(=O)O)[C@H]2CC1
inactive: [1] | [2] | [3] | [4] | [5] | [6]

Nc1ncn([C@@H]2O[C@H](CO)[C@@H](O)[C@H]2O)c(=O)n1
active: [1] 1.06 µM | [3] 13.4 µM | [4] 1.15 µM and 514 nM | [5] 3.88 µM and 6.69 µM | [7] 13.6 µM and 6.66 µM
inactive: [1] | [2] | [3] | [6]

Nc1ccc(N=Nc2ccccc2)c(N)n1
active: [1] 85.6 µM and 25.8 µM | [3] 87.8 µM and 85.8 µM and 43.2 µM | [5] 83.5 µM and 85.4 µM
inactive: [1] | [2] | [4] | [5] | [7]

Cc1cc(O)c(Cl)c(C)c1Cl
active: [1] 73.9 µM | [2] 57.8 µM | [3] 85 µM | [4] 61.7 µM | [5] 77.1 µM | [6] 70.1 µM | [7] 74.9 µM

CN1C(=O)N(C)C(O)C1O (stereo not given)
inactive: [1] | [2] | [3] | [4] | [5] | [6] | [7]

C/C=C\C/C=C/CCCCCCCCOC(C)=O
inactive: [1] | [2] | [3] | [4] | [5] | [6] | [7]

CC(C)c1ccc(C=O)cc1
inactive: [1] | [2]

CN(C)c1ccc(C(=N)c2ccc(N(C)C)cc2)cc1
inactive: [2] | [4] | [6] | [10] | [12]
active: [1] 896 nM and 2.2 µM | [3] 13.2 µM and 6.84 µM | [5] 2.63 µM and 2.56 µM | [7] 936 nM and 1.49 µM | [9] 31.6 µM | [11] 0.0018 µM | [13] 3.18 µM | [14] 3.19 µM

Cc1cccc(N(C)C(=S)Oc2ccc3ccccc3c2)c1
inactive: [1] | [2] | [3] | [4] | [5] | [6] | [7]

CCCCCCCCCCC=CC#N
inactive: [1] | [2] | [3] | [4] | [5] | [6] | [7]

CCCNC(=O)NS(=O)(=O)c1ccc(Cl)cc1
inactive: [1] | [2] | [3] | [4] | [5] | [6] | [7]

CC(=O)Nc1nnc(S(N)(=O)=O)s1
inactive: [1] | [2] | [3] | [4] | [5] | [6] | [7]

O=C(Nc1ccccc1)c1ccccc1O
active: [1] 57 µM
inactive: [2] | [3] | [4] | [5] | [6] | [7]
